Most compounds without a hit are left out; they make up all but 3.9% or so of the library.
SKKanGAS inh: blocks kanamycin growth of S. pyogenes SKKanGAS strain; BacTiter-Glo, 6 h; actives 1.3% (n = 300,000); AID 1662; inhibition, % at 7.5 µM;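 active means mean replicate score, as percent of positive control median, at least 50; inconclusive means mean below 50 but one replicate at or above 50; inactive means mean and every replicate below 50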;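 further: strain carries kanamycin resistance gene driven by streptokinase promoter and grows in 40 µg/ml kanamycin; loss of luminescence reflects streptokinase promoter inhibition or plain growth inhibition; 0% = median of DMSO wells and 100% = positive control at its reference dose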
Platelet DG rel: modulates dense granule release in human platelets. human platelet-rich plasma, SFLLRN dense granule ATP release, luminescence. inhibition, %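 (compounds screened at 7.5 µM in platelet-rich plasma)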. actives 0.22% (n = 300,000);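 active means mean replicate score, as percent of positive control, at or above 50; inconclusive means mean below 50 but at least one replicate at or above 50; inactive means mean and every replicate below 50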
WT yeast gro inh: growth inhibition of WT yeast, mitochondrial fusion screen. mitochondrial fusion phenotypic screen, WT strain. inhibition, % at 10 µM. actives 2.1% (n = 190,000). AID 1362; in the data active means inhibition above about 58%; tested in S. cerevisiae
Rtt109 Vps75: blocks Candida albicans Rtt109/Vps75 acetyltransferase activity. Q5AAJ8. AID 540336. purified Rtt109/Vps75, ThioGlo CoA-SH fluorescence, 4 h. actives 0.16% (n = 330,000). inhibition, % at 34.9 µM;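 active means inhibition of at least 50% in every replicate; inconclusive means best replicate reaches 50% inhibition but some replicates fall short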
Target sequence (Q5AAJ8 whole entry, looked up): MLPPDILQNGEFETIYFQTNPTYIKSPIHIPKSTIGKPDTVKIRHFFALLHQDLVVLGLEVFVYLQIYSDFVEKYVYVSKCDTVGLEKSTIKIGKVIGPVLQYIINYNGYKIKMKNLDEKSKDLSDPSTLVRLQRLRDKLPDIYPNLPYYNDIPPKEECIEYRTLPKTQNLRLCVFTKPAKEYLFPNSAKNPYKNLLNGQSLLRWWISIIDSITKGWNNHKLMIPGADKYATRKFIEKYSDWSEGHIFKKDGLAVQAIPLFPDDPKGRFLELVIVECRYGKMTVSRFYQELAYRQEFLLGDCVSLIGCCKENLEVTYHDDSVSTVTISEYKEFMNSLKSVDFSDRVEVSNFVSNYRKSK
PHOSPHO1 inh: inhibitors of human PHOSPHO1 phosphatase; Q8TCT1; recombinant PHOSPHO1, absorbance phosphatase assay; inhibition, % at 13.3 µM; actives 1.1% (n = 290,000); in the data active means inhibition above about 60%
Target sequence (Q8TCT1 whole entry, looked up): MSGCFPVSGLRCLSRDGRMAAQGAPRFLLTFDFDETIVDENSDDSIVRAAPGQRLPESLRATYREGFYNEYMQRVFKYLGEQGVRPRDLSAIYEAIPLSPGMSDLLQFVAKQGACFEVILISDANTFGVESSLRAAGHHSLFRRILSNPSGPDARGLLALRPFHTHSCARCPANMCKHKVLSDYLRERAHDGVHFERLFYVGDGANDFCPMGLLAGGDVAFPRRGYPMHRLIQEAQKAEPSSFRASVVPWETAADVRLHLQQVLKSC
TPT1 inh: blocks Candida albicans tRNA 2'-phosphotransferase | recombinant caTPT1, FP RNA substrate dephosphorylation | inhibition, % at 5 µM | actives 0.81% (n = 300,000) | AID 1962;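 active means inhibition above the mean of all tested compounds plus 3 SD, set per screening campaign, cut at about 24% in these data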;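 further: plate controls were DMSO alone for no effect and ferristatin control at 100 nM for full effect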
Active calls of the source: *.

Results for O=C(OCC(=O)N1CCOCC1)c1cccc(S(=O)(=O)Nc2ccc(F)cc2)c1 ?
Rtt109 Vps75: 8.1

What do the screens show for `Cn1nnnc1SCC(=O)c1cccs1`?
SKKanGAS inh: 8.1; Platelet DG rel: 11.5; WT yeast gro inh: -0.9; Rtt109 Vps75: -0.4; PHOSPHO1 inh: 21.9; TPT1 inh: -3.2

Results for Cc1occc(=O)c1OC(=O)Nc1ccc(Cl)c(Cl)c1 ?
WT yeast gro inh: 79.9*; Rtt109 Vps75: 3.6; PHOSPHO1 inh: -5.0; TPT1 inh: 2.9

Results for CCC1(c2ccc(Cl)cc2)NC(=S)N(c2ccc(C)cc2)N1 (stereo not drawn) ?
SKKanGAS inh: 9.1; Platelet DG rel: 5.7; WT yeast gro inh: 67.8*; Rtt109 Vps75: 30.2; PHOSPHO1 inh: -14.6; TPT1 inh: -2.1

What do the screens show for `CCCNC(=O)NC(C)C12CC3CC(CC(C3)C1)C2` (stereo not drawn)?
SKKanGAS inh: 0.1; Platelet DG rel: -17.2; WT yeast gro inh: 0.9; Rtt109 Vps75: 5.9; PHOSPHO1 inh: -15.8; TPT1 inh: 2.7

Results for Cc1cccc(N(Cc2cc3ccc(C)cc3[nH]c2=O)C(=O)c2ccco2)c1 ?
SKKanGAS inh: -2.0; Platelet DG rel: 2.4; Rtt109 Vps75: 0.7; PHOSPHO1 inh: 69.9*; TPT1 inh: 2.3

What do the screens show for `COc1cc(/C=C2\COC/C(=C\c3cc(OC)c(OC)c(OC)c3)C2=O)cc(OC)c1OC`?
SKKanGAS inh: -6.1; Platelet DG rel: -1.3; Rtt109 Vps75: 13.2; PHOSPHO1 inh: 21.0

How did CCCc1nc(NC2CCCCC2)c(C#N)c2c1COC(C)(C)C2 do in these assays?
SKKanGAS inh: 60.0*; Platelet DG rel: -0.4; WT yeast gro inh: -3.0; Rtt109 Vps75: 4.1; PHOSPHO1 inh: 5.6; TPT1 inh: -4.8

What do the screens show for `CCCCCCCCNC(C)C(O)c1ccc(SC(C)C)cc1` (stereo not drawn)?
SKKanGAS inh: 0.2; Platelet DG rel: 11.2; WT yeast gro inh: 98.3*; Rtt109 Vps75: 21.9; PHOSPHO1 inh: 15.8; TPT1 inh: 0.3

Results for COc1cccc(NC(=O)Nc2ccncc2)c1 ?
SKKanGAS inh: 1.3; Platelet DG rel: 3.7; WT yeast gro inh: 1.5; Rtt109 Vps75: 6.1; PHOSPHO1 inh: 58.4; TPT1 inh: -0.3

How did O=S1(=O)N=C(Nc2ccc(N3CCOCC3)c(Cl)c2)c2ccccc21 do in these assays?
SKKanGAS inh: 50.2*; Platelet DG rel: 1.7; WT yeast gro inh: 1.1; Rtt109 Vps75: -53.2; PHOSPHO1 inh: 27.7; TPT1 inh: -3.2

What do the screens show for `CC[C@]12c3[nH]c4cc(-c5ccco5)ccc4c3CCN1C(=O)[C@@H](CC(=O)NCCCOC)C[C@@H]2C(=O)N1CCN(C(=O)c2ccco2)CC1`?
Rtt109 Vps75: 10.8

How did Cc1ccc(-n2cccc2/C=C2\C(=N)N3N=C(C(C)C)SC3=NC2=O)cc1 do in these assays?
SKKanGAS inh: 43.4; Platelet DG rel: 1.0; WT yeast gro inh: 81.0*; Rtt109 Vps75: 31.6; PHOSPHO1 inh: 27.7; TPT1 inh: 6.1

Results for O=C(Cn1nc(-c2ccccc2Cl)ccc1=O)Nc1ccccc1-c1ccccc1 ?
SKKanGAS inh: -7.4; Platelet DG rel: -8.6; WT yeast gro inh: 67.2*; Rtt109 Vps75: 2.2; PHOSPHO1 inh: -3.4; TPT1 inh: -2.7

What do the screens show for `CNC[C@H](CC1CCCCC1)NC[C@H](Cc1ccccc1)NCCC12CC3CC(CC(C3)C1)C2`?
SKKanGAS inh: 98.1*; Platelet DG rel: 1.7; Rtt109 Vps75: 24.5; PHOSPHO1 inh: 25.4; TPT1 inh: 2.7

How did Cc1nc(NC(=O)c2ccco2)sc1-c1csc(Nc2ccc(Cl)cc2Cl)n1 do in these assays?
SKKanGAS inh: 32.0; Platelet DG rel: -4.6; WT yeast gro inh: 70.9*; Rtt109 Vps75: -2.3; PHOSPHO1 inh: -18.6; TPT1 inh: 1.3

What do the screens show for `CC1CCN(c2nc3ccccc3nc2C(C#N)C(=O)NC2CCCCC2)CC1` (stereo not drawn)?
SKKanGAS inh: 67.6*; Platelet DG rel: 7.7; PHOSPHO1 inh: -17.9; TPT1 inh: 2.3

What do the screens show for `COc1cccc(/C=C/c2ccc3cccc(O)c3n2)c1`?
SKKanGAS inh: 98.1*; Platelet DG rel: 10.2; Rtt109 Vps75: -4.3; PHOSPHO1 inh: 54.5; TPT1 inh: 1.5

What do the screens show for `Cc1cc(=S)nc(-c2ccccn2)[nH]1`?
SKKanGAS inh: 21.3; Platelet DG rel: 7.6; Rtt109 Vps75: -0.9; PHOSPHO1 inh: -108.3; TPT1 inh: -1.2

What do the screens show for `Cn1c(=O)cc(OCCCC(=O)N2CCN(c3ccccc3)CC2)c2ccccc21`?
SKKanGAS inh: -3.9; Platelet DG rel: 0.3; WT yeast gro inh: 58.2*; Rtt109 Vps75: 13.7; PHOSPHO1 inh: 28.4; TPT1 inh: 0.9

What do the screens show for `Cc1ccc(S(=O)(=O)Nc2ccc(Cl)cc2)cc1NC(=O)c1cc2c(s1)CCCC2`?
SKKanGAS inh: 53.3*; Platelet DG rel: -4.8; WT yeast gro inh: 30.7; Rtt109 Vps75: 3.7; PHOSPHO1 inh: 5.6; TPT1 inh: -3.2

What do the screens show for `Oc1nc(Nc2ccc(F)cc2)sc1/C=C1\C=Nc2ccccc21`?
SKKanGAS inh: 55.4*; Platelet DG rel: 6.1; Rtt109 Vps75: -6.4; PHOSPHO1 inh: -9.9; TPT1 inh: 4.7

What do the screens show for `COc1cc(CNC(=O)c2ccccc2NC(=O)C2=C(C)OCCS2)cc(OC)c1OC`?
SKKanGAS inh: 5.8; Platelet DG rel: -1.3; Rtt109 Vps75: -10.6; PHOSPHO1 inh: 1.5; TPT1 inh: -3.3

What do the screens show for `COc1cccc(C2=CC(c3cc(OC)ccc3OC)n3nnnc3N2)c1` (stereo not drawn)?
SKKanGAS inh: 3.8; Platelet DG rel: -0.3; WT yeast gro inh: 22.3; Rtt109 Vps75: -10.5; PHOSPHO1 inh: -18.5; TPT1 inh: 1.8

How did CC(C)CNC(=S)N1CCC(Cc2ccccc2)CC1 do in these assays?
SKKanGAS inh: 9.4; Platelet DG rel: -8.7; Rtt109 Vps75: -0.9; PHOSPHO1 inh: 32.7

How did CN1CCN(C(=O)Cn2ncc3c([nH]c4ccccc43)c2=O)CC1 do in these assays?
SKKanGAS inh: -5.0; Platelet DG rel: 7.6; Rtt109 Vps75: 23.4; PHOSPHO1 inh: 26.1; TPT1 inh: 3.3

Results for Clc1ccc(-n2nnnc2SCc2c(-c3ccccc3)nc3sccn23)cc1 ?
SKKanGAS inh: 10.6; Platelet DG rel: 5.5; WT yeast gro inh: 28.1; Rtt109 Vps75: -4.3; PHOSPHO1 inh: 97.5*; TPT1 inh: 4.7

What do the screens show for `Cc1[nH]n(-c2ccc([N+](=O)[O-])cc2)c(=O)c1C=NCCN1CCN(C(=O)C(C)C)CC1`?
SKKanGAS inh: 25.9; Platelet DG rel: 2.7; WT yeast gro inh: 63.4*; Rtt109 Vps75: 5.3; PHOSPHO1 inh: 16.5; TPT1 inh: -0.1

What do the screens show for `CCC1(c2ccc(Cl)cc2)NC(=S)N(c2ccc(C)c(C)c2)N1` (stereo not drawn)?
SKKanGAS inh: 24.0; Platelet DG rel: -7.3; PHOSPHO1 inh: 67.6*; TPT1 inh: -1.2

Results for COc1ccc(CC(=O)NNS(=O)(=O)c2cccc([N+](=O)[O-])c2)cc1OC ?
SKKanGAS inh: -2.9; Platelet DG rel: 2.6; Rtt109 Vps75: -6.3; PHOSPHO1 inh: 19.4; TPT1 inh: -0.7
